Bioassay records deposited in PubChem by National Center for Advancing Translational Sciences (NCATS).
Shown are actives, neighbours in structure and some others; about 18% of the full set was active somewhere.
PLK1 PBD block – inhibitors of human PLK1 polo-box domain binding; P53350; Plk1 PBD binding of FITC phosphopeptide, fluorescence polarization; Potency, µM, inactives show max response, negative = inhibition, hits mostly inhibitors; actives 2.8% (n = 360,000); AID 720504; also: series mostly up to about 57 µM; nearly all actives have a fitted effect of over 65% in size
DT40 TDP1 no CPT – qHTS for Inhibitors of human tyrosyl-DNA phosphodiesterase 1 (TDP1): qHTS in cells in absence of CPT; Potency, µM (series often up to 46.2 µM), for the others: at the highest dose activity change, negative = growth inhibition, usual class: inhibitors; AID 686978, 2013; DT40 Tdp1-/- hTDP1 cells, no CPT, ATP luminescence, 48 h; actives 15% (n = 420,000); also: nearly all actives have a fitted effect of over 55% in size
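A cellular qHTS used chicken DT40 cells lacking endogenous Tdp1 but carrying stably transfected human TDP1. Compounds were applied without camptothecin, and cell growth kinetics were judged by ATP-dependent luminescence after ≥48 hr.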
VDR inhibitor – vitamin D3 receptor (human) inhibition; Potency, µM, inactives show max response, negative = inhibition, most hits filed as inhibitors; VDR-SRC2-3 peptide fluorescence polarization, 2 h; AID 504847; P11473; actives 0.93% (n = 400,000)
Target sequence (P11473 whole entry, looked up): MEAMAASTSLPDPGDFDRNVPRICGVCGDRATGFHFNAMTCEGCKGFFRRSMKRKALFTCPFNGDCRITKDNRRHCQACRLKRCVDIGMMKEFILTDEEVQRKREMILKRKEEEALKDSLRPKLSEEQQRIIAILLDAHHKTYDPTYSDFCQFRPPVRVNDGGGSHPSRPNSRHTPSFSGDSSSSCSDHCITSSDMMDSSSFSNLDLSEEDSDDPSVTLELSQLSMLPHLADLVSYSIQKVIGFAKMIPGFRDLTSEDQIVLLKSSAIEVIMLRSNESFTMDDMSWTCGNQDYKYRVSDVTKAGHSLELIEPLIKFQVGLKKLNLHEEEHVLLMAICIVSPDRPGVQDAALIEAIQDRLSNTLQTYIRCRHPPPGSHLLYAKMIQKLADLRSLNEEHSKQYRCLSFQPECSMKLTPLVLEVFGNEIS
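Measured by FP: displacement of SRC2-3 coactivator peptide from VDR by library compounds, following a two-hour ambient incubation.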
TDP1 block – inhibitors of human tyrosyl-DNA phosphodiesterase TDP1; Q9NUW8; Potency, µM (series often up to 130 µM), inactives show at the highest dose activity change, negative = inhibition, most hits filed as inhibitors; recombinant TDP1, AlphaScreen DNA substrate cleavage; actives 0.28% (n = 350,000); also: nearly all actives have a fitted effect of over 40% in size
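Steps: enzyme plus compound, 15 min RT; add biotin/phosphotyrosine-FITC oligonucleotide (15 nM final), react 5 min; add donor/acceptor beads (10 ug/ml final), 10 min; read AlphaScreen. Tdp1 at 1 nM final.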
GCN5L2 inh – blocks human GCN5L2 histone acetyltransferase | Q92830 | GCN5L2 HAT assay, ThioGlo1 CoA-SH fluorescence | Potency, µM (doses to about 58.9 µM), for the others: at the highest dose activity change, negative = inhibition, usual class: inhibitors | actives 0.21% (n = 390,000) | AID 504327
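Compounds, pin-transferred from DMSO stocks, meet 20nM GCN5L2 for 15 min before the reaction begins with H3(1-25) peptide (75uM) and acetyl-CoA (70uM). Thiol-reactive ThioGlo1 reports CoA release over 20 min at room temperature.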
TDP1 cell CPT – DT40-hTDP1 cell growth loss with CPT; chicken DT40 Tdp1-/-;hTDP1 cells + 20 nM CPT, ATP luminescence, 48 h; Potency, µM (doses to about 46.2 µM), for inactives: at the top dose activity change, negative = growth inhibition, hits mostly inhibitors; actives 12% (n = 420,000); also: nearly all actives have a fitted effect of over 55% in size
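Chicken DT40 Tdp1-/- cells complemented with human TDP1, 400 cells/well, exposed to compounds plus 20 nM camptothecin for at least 48 h at 37 C; viability read as ATP content by CellTiter-Glo luminescence.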
* marks the source's active call; other numbers are inactive results; ? = inconclusive; · = not tested or not shown; ! = not active in a repeat; [ ] = dose if it differs, or a comment. Calls follow the shape of the dose curve; as a rule, active = well fitted curve in the direction sought with a large enough effect; inconclusive = small, poorly fitted or top-dose-only effect, or another doubt; inactive = no such curve, though single readings can be large; an effect the other way counts as inactive or inconclusive. % is scaled to controls: 0 for no effect and ±100 for the full control effect; potency is read from the fitted curve at half-maximal effect.

SMILES	PLK1 PBD block	DT40 TDP1 no CPT	VDR inhibitor	TDP1 block	GCN5L2 inh	TDP1 cell CPT
CN(/C(=N/S(=O)(=O)c1cccs1)c1ccccc1)c1ccccc1	0.0%	?	-2.6%	0.6%	37.5%	-3.1%
Nc1[nH]n2c(=O)cc(-c3ccccc3)nc2c1N=Nc1ccc(S(N)(=O)=O)cc1	-7.6%	0.3%	-5.0%	6.0%	1.3%	0.8%
CCOc1ccccc1OCCn1ncc2ccc(OC)c(OC)c2c1=O	-7.2%	-18.7%	-1.3%	3.8%	3.3%	-25.3%
Cn1nc(-c2ccccc2F)c2cc(C(=O)N3CCN(c4ccc(F)cc4)CC3)sc21	·	16.4µM*	-2.9%	2.3%	-13.2%	?
COc1ccccc1NC(=O)NCCN1CCN(c2cccc(Cl)c2)CC1	0.9%	23.1µM*!	?	-7.5%	-5.5%	?
CCOc1ccc(/C=C2\SC(=S)N(CCC(=O)O)C2=O)cc1	-11.4%	2.9%	7.8%	·	-6.3%	-2.0%
O=C(N[C@@H]1C/C=C\C[C@@H](CC(=O)N(CCO)Cc2ccccc2)C(=O)NC[C@H](c2ccccc2)OC1=O)OCC1c2ccccc2-c2ccccc21	0.1%	7.31µM*	10.4%	-5.3%	-14.1%	2.59µM*
O=C(Nc1cccc(S(=O)(=O)c2cccc(NC(=O)C3CC3)c2)c1)C1CC1	4.9%	20.6µM*	5.9%	-3.1%	-6.5%	20.6µM*
COc1ccc(S(=O)(=O)N2CCCCCC2)cc1C(=O)N(C)CC(=O)Nc1ccccc1Br	3.3%	9.2µM*	-8.0%	·	-2.2%	?
COc1ccccc1-c1cc(C(=O)N/N=C/c2sccc2C)c2ccccc2n1	-3.6%	1.03µM*	-2.0%	-3.1%	2.5%	6.51µM*
c1ccc(CNc2nc(NCC3CC3)nc3cc(-c4ccccc4)sc23)cc1	2.1%	10.3µM*	·	·	·	9.2µM*
CC(C)C(=O)Nc1cc(S(=O)(=O)N2CCOCC2)ccc1N1CCCCC1	23.8µM*	?	70.8µM*	0.5%	-3.0%	1.2%
CC(C)CN1CCC2(CC1)CCN(C(=O)c1cccc(F)c1)CC2	·	-14.9%	1.8%	·	8.7%	-6.4%
CCOC(=O)C1C(C(=O)OC)=C(CC(C)C)c2ccccc2N1S(=O)(=O)C(F)(F)F (stereo not given)	·	·	-15.7%	-11.2%	14.7%	·
Cc1ccc(-c2noc(CNC(=O)COc3cc(C)c(Br)c(C)c3)n2)cc1	·	-6.6%	14.3%	-1.2%	-7.0%	-1.9%
COc1ccccc1-n1cc(CN2CCOc3ccc(CN4C[C@@H](C)O[C@@H](C)C4)cc3C2)cn1	·	?	·	·	·	-10.6%[9.04 µM]
Cc1nc(N2CCN(C(=O)c3ccco3)CC2)c2c3c(sc2n1)CC(C)CC3 (stereo not given)	-15.3%	16.4µM*	-20.4%	4.8%	-15.9%	20.6µM*
O=C(COc1ccc(Br)cc1)NNC(=O)c1cc(S(=O)(=O)N2CCOCC2)ccc1Cl	6.6%	0.5%	-10.5%	·	·	-3.8%
CCOC(=O)C1CCN(C(=O)c2ccc3c(c2)sc2nc(-c4ccccc4)cn23)CC1	·	23.1µM*	11.2%	0.0%	-4.6%	6.51µM*
O=C(CSCSCC(=O)Nc1ccc2c(c1)OCO2)Nc1ccc2c(c1)OCO2	-15.1%	?	5.6%	2.1%	-1.1%	14.6µM*
COc1cccc(CN2CCC3(CCC(CNC(=O)c4cc(C)nn4C)O3)CC2)c1OC (stereo not given)	·	-19.7%	·	·	·	4.0%[9.04 µM]
CCOC(=O)c1c(NC(=O)Cn2nnc3ccccc32)sc2c1CCC(C)C2 (stereo not given)	-2.4%	23.1µM*	2.8%	1.0%	-12.1%	23.1µM*
O=C(N/N=C/c1ccccn1)c1ccc(Br)cc1	-8.1%	14.6µM*	-9.9%	2.6%	-3.5%	20.6µM*
O=S(=O)(c1ccc(Br)cc1)N1CCN(c2ccc3nnc(-c4ccccc4)n3n2)CC1	0.0%	20.6µM*	-16.1%	4.9%	-3.9%	18.4µM*
N#Cc1ccc(NC(=O)c2ccc3c(c2)nnn3C2CCCC2)cc1	·	-10.3%	1.7%	0.0%	-1.1%	-15.7%
SMILES	PLK1 PBD block	DT40 TDP1 no CPT	VDR inhibitor	TDP1 block	GCN5L2 inh	TDP1 cell CPT
CN(C)c1ccc(/C=C(/C(=O)c2ccc(Cl)cc2Cl)n2cncn2)cc1	46.8%	23.1µM*	1.0%	0.0%	24.5%	23.1µM*
Cc1sc(NC(=O)CN(Cc2ccc(F)cc2)C(=O)C(C)(C)C)c(C(N)=O)c1C	-2.1%	8.2µM*	4.1%	1.9%	0.0%	13µM*
CCOc1ccc(/C=C/c2ccnc3ccccc23)cc1OCC	·	11.2µM*	·	·	·	10µM*
CC1(C)Cc2ccccc2C(COc2ccccc2)=N1	26.7µM*	?	-18.9%	·	-17.1%	?
CCc1[nH]c(=O)[nH]c1C(C)S(=O)(=O)c1ccc(C)cc1 (stereo not given)	11.9µM*	?	-13.7%	6.9%	1.5%	?
Oc1[nH]c2ccccc2c1N=NC(=S)NCC1CCCO1 (stereo not given)	-1.6%	?	0.7%	2.6%	-4.4%	?
COc1cccc(CN2CC(C(=O)NCCc3cn4cccnc4n3)CCC2=O)c1 (stereo not given)	4.7%	-17.4%	·	·	·	-3.0%
CC(C)(C)[C@@H]1CCC(=O)N(CC[C@H](Sc2ccccc2)c2ccccc2)CC1	-14.2%	20.6µM*	-12.4%	·	-5.4%	16.4µM*
Cc1ccc(C2NC(=O)c3n[nH]c(-c4cccs4)c32)cc1 (stereo not given)	·	18.4µM*	-13.1%	4.7%	-1.9%	?
O=C(O)CCCN1C(=O)/C(=C\C(Cl)=C\c2ccccc2)SC1=S	10.6µM*	20.6µM*	135.2%	·	0.4%	18.4µM*
Cc1[nH]n(-c2ccc([N+](=O)[O-])cc2)c(=O)c1C=NCCN1CCN(C(=O)c2ccc(F)cc2)CC1	3.3%	1.9%	2.6%	5.2%	-2.7%	-4.7%
CC1(C)N=C(SCC(=O)Nc2ccccc2)C(c2ccc(Cl)cc2)=N1	-1.3%	14.6µM*	18.2%	2.0%	0.1%	23.1µM*
O=C(Nc1cccc(-c2nc3ccccc3[nH]2)c1)c1c(F)cccc1F	·	10.3µM*	13.3%	-4.8%[12.3 µM]	-2.5%	14.6µM*
CC(C)c1nc(SCC(=O)Nc2ccc(N(C)C)cc2)c2ccccc2n1	-0.7%	?	16.6%	-5.5%	-2.4%	23.1µM*
CCN(CC)S(=O)(=O)c1ccc2c(c1)N(CC(=O)N1CCN(c3ccc(Cl)cc3)CC1)C(=O)CO2	·	16.4µM*	2.9%	2.8%	-3.3%	16.4µM*
